From PubChem BioAssay
FXIIa mix inh: factor XIIa (human) inhibition, mixture screen; P00748; purified FXIIa, fluorogenic substrate, pooled mixtures; inhibition, % at 5 µM; actives 0.2% (n = 62,000); AID 684;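 also: 0% = enzyme without compound and 100% = no enzyme blank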
hDAT+cocaine: modulates human dopamine transporter uptake under cocaine; actives 1.3% (n = 110,000); LLC-PK1 hDAT cells, [14C]-dopamine uptake with cocaine IC80; actives deviate in either direction; B-score at 10 µM; AID 449768;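 active = Z score or B-score, a plate-position-corrected score, falls beyond the plate's 99.7% confidence bounds, in either direction; inactive = both scores lie inside the 99.7% bounds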;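 also: scored against the spread of the other compound wells on the same plate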
M1 antag: antagonists of rat M1 muscarinic receptor; B-score at 10 µM; CHO-M1 cells, Fluo-4 calcium, ACh EC80 antagonist mode; stronger effect = lower value; actives 3.4% (n = 64,000); AID 628; P08482;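 active = calcium fluorescence response, raw or row-and-column corrected B-score, differing from the plate sample mean either way at a set confidence level, mostly lower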
Target sequence (P08482 whole entry, looked up): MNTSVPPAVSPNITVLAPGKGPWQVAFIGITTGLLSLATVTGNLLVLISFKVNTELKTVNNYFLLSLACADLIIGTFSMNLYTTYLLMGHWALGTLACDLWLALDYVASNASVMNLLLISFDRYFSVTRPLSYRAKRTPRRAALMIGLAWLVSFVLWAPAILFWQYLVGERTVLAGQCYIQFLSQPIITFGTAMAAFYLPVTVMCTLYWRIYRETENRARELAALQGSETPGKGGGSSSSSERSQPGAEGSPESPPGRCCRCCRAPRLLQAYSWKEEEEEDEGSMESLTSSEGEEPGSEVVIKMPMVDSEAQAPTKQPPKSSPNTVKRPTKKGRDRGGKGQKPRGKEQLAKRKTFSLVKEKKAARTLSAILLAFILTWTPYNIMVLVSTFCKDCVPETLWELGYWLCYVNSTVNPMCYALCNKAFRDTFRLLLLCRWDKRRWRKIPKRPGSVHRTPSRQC
D1 mod: allosteric modulators of human D1 dopamine receptor. P21728. HEK293 D1, CRE-luciferase, dopamine EC30 potentiation; actives deviate in either direction. B-score at 10 µM. actives 5.9% (n = 58,000);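 active = luminescence count or its row- and column-corrected plate score outside the 99.7% band of the plate's sample wells, on either side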
FXIa inh mix: blocks human factor XIa in pooled compound mixtures | inhibition, % at 5 µM | AID 680 | purified FXIa, fluorogenic substrate | P03951 | actives 0.19% (n = 62,000);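 also: each value is inhibition by a whole ten-compound pool holding the compound; 0% = enzyme with no mixture and 100% = wells lacking enzyme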
M1 agonist: activates the M1 muscarinic receptor. B-score at 10 µM. CHO-M1 cells, Fluo-4 calcium fluorescence, agonist mode; stronger effect = higher value. AID 626. actives 3% (n = 64,000);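 active = fluorescence rise, raw or as B-score row- and column-corrected plate score, outside the 99.7% band of its plate's samples, either direction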
M1 agonist conf: rat M1 muscarinic agonism, confirmation; shares compounds with M1 agonist; CHO-M1 cells, Fluo-4 calcium fluorescence, agonist mode; actives lie on both sides; fluorescence change (max-min) at 10 µM; actives 19% (n = 1,700); AID 1488;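 active = fluorescence change differs from the solvent-only DMSO control mean at a set confidence level in both duplicate runs; inconclusive = differs from solvent-only control mean in just one of two runs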;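 also: an EC20 dose of acetylcholine follows compound addition during the same imaging run; raw fluorescence intensity difference in instrument units with no normalization to controls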
M4 ag counter: activates rat M4 receptor in counter-screen for M1 agonists. shares compounds with M1 agonist. CHO M4/Gqi5 cells, Fluo-4 calcium fluorescence, agonist mode; actives lie on both sides. fluorescence change (max-min) at 10 µM. actives 9% (n = 1,700);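 active = fluorescence change differing from the plate's solvent-only control wells at 99.7% confidence in both duplicates, whether higher or lower; inconclusive = differs from solvent controls in only one of two duplicates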
The depositor's hits bear a star; ? = inconclusive; nt = no result shown; + = active, no number. The list is not random: actives were taken first. Their share in the collection is about 7.4%. Rule as the data show it, unless noted: active = inhibition above about 20% (passing the limit was not always enough); inactive = the rest.

SMILES | FXIIa mix inh | hDAT+cocaine | M1 antag | D1 mod | FXIa inh mix | M1 agonist | M1 agonist conf | M4 ag counter
CCOC(=O)N1CCN(c2c(NCCN3CCN(Cc4ccccc4)CC3)c(=O)c2=O)CC1 | 3 | -0.46 | -0.6 | 0.2 | 9 | -0.95 | nt | nt
CN1C(=O)C2(c3ccccc31)N(C)CC(c1ccccc1)C21SC(=S)N(Cc2ccco2)C1=O (stereo not given) | nt | -0.14 | nt | nt | nt | nt | nt | nt
CCN(CC)c1nc(N)c2c(N)nc(OC)cc2c1C#N | nt | -1.8 | nt | nt | nt | nt | nt | nt
CCOc1ccc(NC(=O)N(CCC(C)C)C2CCN(C(C)=O)CC2)cc1 | nt | -0.31 | nt | nt | nt | nt | nt | nt
CCCCCCOC(=O)C(C#N)c1nc2ccccc2nc1N1CCOCC1 (stereo not given) | 10 | 0.0091 | -0.00074 | 0.24 | 3 | 0.18 | nt | nt
CCOC(=O)c1ccc(NS(=O)(=O)CC)cc1 | 4 | 0.76 | 0.3 | 2 | 8 | 0.8 | nt | nt
O=C(c1c(O)c2ccccc2oc1=O)C1CCCCC1 | nt | 1.1 | nt | nt | nt | nt | nt | nt
CCCCCn1c(CCNC(=O)c2cccs2)nc2ccccc21 | nt | 2.4 | 0.39 | nt | nt | 11* | -30* | -79
COc1ccc(C(C)=O)c(Oc2nc(CN3CCOCC3)nc3scc(-c4cccs4)c23)c1 | 5 | -0.73 | -1.3 | 0.72 | 2 | 45* | -14 | -47
CCCCOC(=O)n1c(=O)oc2cc(S(=O)(=O)N3CCCCC3)ccc21 | -3 | 1.2 | 0.036 | -1.1 | 2 | 0.49 | nt | nt
CC(=O)N1CCc2c(sc(NC(=O)C3CC3)c2-c2nc3ccccc3s2)C1 | 9 | 0.16 | -1.4 | -0.88 | 8 | 6.1* | 11 | ?
Cc1ccc(-c2ccc(=O)n(CC(=O)NCCN3C(C)CCCC3C)n2)cc1 (stereo not given) | -13 | -0.16 | 0.1 | -0.27 | -1 | -0.38 | nt | nt
CN(N)C(=S)NCc1ccccc1 | nt | -0.47 | nt | nt | nt | nt | nt | nt
CC1Cc2ccccc2N1C(=O)c1cnc2n(c1=O)CCS2 (stereo not given) | 4 | 0.58 | 0.3 | 0.27 | 7 | -1.1 | nt | nt
CCn1cc(C(=O)NCc2cccs2)c(=O)c2cc(S(=O)(=O)N3CCOCC3)ccc21 | -16 | nt | -0.31 | 0.79 | 8 | 0.17 | nt | nt
N#Cc1c(NCCO)nc(NCc2ccccc2)c2c1CCN(Cc1ccccc1)C2 | -8 | 0.1 | -1.3 | nt | -22 | 3.3* | -3.8 | -4.3
CC(=O)Nc1cccc(NC(=O)c2oc3ccccc3c2C)c1 | 3 | -0.0056 | -0.29 | -1.3 | 14 | 2.3* | -16 | -15
C=CCNC(=O)c1ccccc1NC(=O)c1cccc2ccccc12 | nt | -0.74 | nt | nt | nt | nt | nt | nt
CCOC(=O)c1ccc(NC(=O)CSc2nnc(Cn3c(=O)sc4ccccc43)n2C)cc1 | 1 | 0.66 | 0.19 | nt | 4 | 2.3* | 3.5 | -7
O=C1C2=C(Nc3ccccc3SC2c2ccco2)c2ccccc21 (stereo not given) | -2 | -0.25 | 0.14 | -0.76 | 3 | + | ? | -65
CC(=O)c1cccc(OCC(=O)c2cc(C)n(-c3cc(C)on3)c2C)c1 | 4 | 0.4 | -0.39 | -2 | 10 | 0.9 | nt | nt
CCCCc1nc(N2CCOCC2)c(C#N)c2c1COC(C)(C)C2 | nt | 0.13 | 0.066 | nt | nt | 4.5* | ? | -28
O=C(NCc1ccco1)c1sc(=S)n2c1[nH]c(=O)c1ccccc12 | 1 | -0.81 | -2 | -0.95 | 7 | 12* | 53 | 35
CC(=O)Nc1cccc(NC(=O)C2CC(=O)N(c3ccc(C)cc3)C2)c1 (stereo not given) | -3 | -1.3 | 0.85 | -0.028 | 4 | 3.1* | -19 | -53
N=c1c(S(=O)(=O)c2ccccc2)cc2c(=O)n3ccccc3nc2n1Cc1ccco1 | 10 | 1.1 | 0.14 | 2.9 | -13 | 9* | 15 | -22
SMILES | FXIIa mix inh | hDAT+cocaine | M1 antag | D1 mod | FXIa inh mix | M1 agonist | M1 agonist conf | M4 ag counter
Cc1ccc2c(c1)NC(=O)C(CC(=O)NCCCN1CCCCC1)O2 (stereo not given) | -3 | 0.0084 | -0.18 | 0.34 | 1 | 0.36 | nt | nt
COc1ccc(C2C(C(C)=O)=C(C)N=c3s/c(=C/c4ccc5c(c4)OCO5)c(=O)n32)cc1 (stereo not given) | 4 | -0.83 | -0.39 | 0.66 | -4 | 3.9* | 40 | 36
Cc1nc(NC(C)c2ccccc2)c2oc3ccccc3c2n1 (stereo not given) | -15 | 0.77 | -0.25 | 1.5 | 10 | 3.3* | -22 | -20
Cc1nc(NCCc2cnc[nH]2)c2oc3ccccc3c2n1 | 11 | -0.05 | -1.2 | 2.7 | 7 | -0.87 | nt | nt
O=c1oc2c3c4c(cc2c(C(F)(F)F)c1CCN1CCOCC1)CCCN4CCC3 | nt | 0.0068 | -2.9* | nt | nt | 277* | 1525* | 1404*
Cc1nn(Cc2ccc(C(=O)NC(C)(C)C)o2)c(C)c1Br | 2 | 0.33 | -1.9 | -0.59 | 2 | 3.9* | 17 | -15
CCC(C)C(NC(=O)c1ccc(Cl)cc1)C(=O)O (stereo not given) | -19 | -0.73 | -0.085 | -0.22 | -1 | 0.3 | nt | nt
Cc1ccc(-c2cc(-c3ccccc3)c3c(N)c(S(C)(=O)=O)sc3n2)cc1 | nt | 0.73 | nt | nt | nt | nt | nt | nt
O=C(Nc1cccc(-c2nc3cccnc3s2)c1)c1ccco1 | nt | 1.9 | -1.5 | -2.1 | nt | 6* | ? | -50
Cc1c(C(=O)N2CCCCC2)sc(NC(=O)C23CC4CC(CC(C4)C2)C3)c1C#N | nt | -0.59 | nt | nt | nt | nt | nt | nt
O=C1CCCN1CCCNc1ncnc2c1cnn2-c1ccc(Cl)cc1 | 3 | 0.35 | 0.3 | -1.9 | 4 | 3.1* | 13 | -28
COc1cc(C)nc(Oc2ccc(=O)n(C)n2)n1 | nt | -0.12 | 0.25 | nt | nt | -0.055 | nt | nt
COc1ccc(OC)c(N/C(C)=C/C(=O)c2ccc(C)o2)c1 | -2 | 0.04 | 0 | 0.62 | 9 | 5.9* | ? | -43
CCCCCCOC(=O)C(C#N)c1nc2ccccc2nc1N1CCN(CC)CC1 (stereo not given) | -26 | 3 | -1.1 | -4.1* | -6 | 4.1* | -0.77 | -7.2
CCOC(=O)C1=C(C)N=c2s/c(=C/c3ccco3)c(=O)n2C1c1cccc(OC)c1 (stereo not given) | -20 | 0.77 | 0.034 | -0.6 | 10 | 0.67 | nt | nt
CCc1c(C)sc(NC(=O)c2cc(-c3ccc(OC)c(OC)c3)on2)c1C#N | nt | 0.4 | nt | nt | nt | nt | nt | nt
Cc1noc(C)c1CN1C(=O)NC2(CCCCCCC2)C1=O | -3 | 0.46 | 0.16 | 0.32 | -2 | -0.88 | nt | nt
CN1/C(=N\O)c2cccc3cccc1c23 | 14 | 1.3 | -0.5 | -0.4 | 4 | 6.9* | 42 | -2.9
C=C1C2(C(=O)NCc3ccco3)CCC(C2)C1(C)C (stereo not given) | 2 | 0.44 | 1.2 | -0.49 | 6 | 0.44 | nt | nt
Cc1ccc(S(=O)(=O)N2CCOCC2)cc1C(=O)Nc1ccc(-c2cn3ccsc3n2)cc1 | 12 | -0.35 | -0.0062 | -3.6 | 2 | 3.3* | -8.1 | ?
